Compounds with a hit are over-represented: about 12% of the library has one in this group of screens.
LASV entry inh = blocks Lassa virus binding to or entry into cells; actives 1.2% (n = 300,000); Potency, µM (titrated, usually from 37.9 µM), without a hit: at the top dose activity change, negative = inhibition, most hits filed as inhibitors; Lassa virus pseudotype entry inhibition, cell reporter; calls by dose curve; tested in HEK293 cells; further: potency means the concentration at half of the fitted maximal effect; on the % scale 0 is the no-effect control and ±100 the full control effect; nearly all actives have a fitted effect of over 50% in size
MARV entry inh = blocks Marburg virus binding to or entry into cells | Marburg virus pseudotyped entry inhibition, cell reporter | Potency, µM (doses to about 37.8 µM), for inactives: top-dose activity change, negative = inhibition, hits mostly inhibitors | actives 1.8% (n = 300,000) | AID 540276; calls by dose curve; tested in HEK293 cells; further: potency means the concentration at half of the fitted maximal effect; on the % scale 0 is the no-effect control and ±100 the full control effect
Cycloheximide cs = counter-screen for Shiga toxin inhibitors: cycloheximide protein synthesis inhibition. cell reporter, cycloheximide protein synthesis inhibition counterscreen. max response, %. actives 12% (n = 300,000). AID 2314; in the data active means max response mostly above about 13%, no sharp cut-off; inactive means mostly below about 14%; further: read at 38.3 µM for the half of the compounds with a filed dose; 0% is about no effect
Shiga toxin inh = blocks Shiga toxin action in Vero cells; inhibition, % at 38.7 µM; Vero cells, Shiga toxin protein synthesis inhibition reporter; AID 2315; actives 9.2% (n = 290,000); in the data active means inhibition mostly above about 28%, no sharp cut-off; inactive means mostly below about 43%; further: 0% is about no effect
An asterisk follows results filed as active; i = inactive; ? = inconclusive; . = not tested or not shown; [ ] = dose if it differs, or a comment.

SMILES	LASV entry inh	MARV entry inh	Cycloheximide cs	Shiga toxin inh
CCc1cc2c(=O)[nH]c(CC(N)=O)nc2s1	26%[46.1 µM]	0%	-1	14
COc1ccc(NS(=O)(=O)c2cccc(NC(=O)c3cnccn3)c2)cc1Br	?	?	-2	-4
O=C(O)c1ccc(COc2ccc3ccccc3c2)o1	.	.	42*	94*
CC(C)C(=O)Nc1ccc(C(=O)c2ccccc2)cc1	9%	11%	50*	57*
O=C(Nc1cccc2ncccc12)c1cccnc1	?	20%	2	14
COc1ccc(C(=O)Nc2ccccc2C(=O)Nc2cc(C)ccn2)cc1	15%	-12%	41*	.
CC(C)Sc1nc2ncnc(N)c2[nH]1	1%	5%[46.1 µM]	-1	-16
CCOC(=O)C1CCCCN1C(=O)c1oc2c(Cl)cc(C)cc2c1C (stereo unspecified)	?	-6%	46*	118*
CCn1c(C(=O)N2CCC(C(=O)NCCc3ccc(C)cc3)CC2)cc2sccc21	.	1%[46.1 µM]	.	.
Cc1ccccc1-c1ncc(CN2CCC(CO)(CCCc3ccccc3)CC2)cn1	.	.	-1	3
COc1cc(/C=C/c2nc3ccccc3c(=O)n2-c2cccc(O)c2)ccc1O	1.3µM*	?	17	59*
COc1ccc(CNC(=S)N/N=C(/C)c2ccccc2)cc1	14µM*	?	49*	84*
Cc1cccc(OCC(=O)NC(=S)N2CCCc3ccccc32)c1	23%	15%	35*	i
C=CCN1c2ccccc2[C@]23C[C@@H](C(=O)OC)N(C(=O)NCCC)C2=NC(C(=O)OC)=C(C(=O)OC)[C@H]13	.	.	-3	7
CCOC(=O)c1cc(C#N)c(C)nc1N(CC)CC	5.6µM*	-19%[46.1 µM]	2	-5
COc1cc2c(cc1NS(=O)(=O)N1CCCCC1)oc1ccccc12	-10%	?	4	-19
CCOc1cccc(C(=O)N(Cc2cccc(F)c2)C2CCS(=O)(=O)C2)c1 (stereo unspecified)	.	.	-3	-3
COc1ccc(NC(=O)CN2CCC(C(N)=O)CC2)cc1	?	?	-7	0
Cc1cc(C)cc(NC(=O)Nc2ccc(-n3ccc(C(F)(F)F)n3)cc2)c1	?	?	11	29
CC(=NNC(=S)N1CC2CCC(CC2)C1)c1ccncn1	0.32µM*	?	.	.
O=C(COC(=O)c1ccccn1)Nc1nc(-c2ccccc2)cs1	-6%[46.1 µM]	?	42*	81*
COC(=O)c1cc(NC(=O)c2ccoc2C)cc(C(=O)OC)c1	3%	-29%	-4	-5
CN(C)S(=O)(=O)c1cccc(-c2nn(-c3ccccc3)cc2/C=C2\SC(=S)NC2=O)c1	?	22µM*	7	-9
COc1ccc2c(c1)CCc1cn[nH]c1-2	.	.	13*	23
O=C(CN1C(=O)COc2ccccc21)N1CCc2ccccc2C1	-6%	?	11	31
SMILES	LASV entry inh	MARV entry inh	Cycloheximide cs	Shiga toxin inh
Nc1cc([N+](=O)[O-])cc2oc(-c3ccccc3)cc12	.	.	53*	53*
COc1ccc(-c2ccc(CNCCCSc3nnnn3C)o2)cc1Cl	3%[46.1 µM]	-18%[46.1 µM]	.	.
CC(C)NC(=O)Cn1nc(N2CCN(c3ccccc3)CC2)ccc1=O	-1%[46.1 µM]	.	.	.
COCCn1c(COc2ccc(C)cc2)nc2ccccc21	?	?	42*	71*
O=C1/C(=C\c2ccco2)NC(=S)N1c1ccccc1	?	?	18*	35
COCCNC(=O)C(=O)NNC(=O)c1ccccc1OC	?	3%[46.1 µM]	4	-7
CC(C)(C)c1cc(C(=O)NNc2cc(C(F)(F)F)ccc2Cl)n(Cc2ccccc2)n1	?	?	28*	43*
O=C(N/N=C/c1ccc(-c2ccccc2)o1)c1ccccc1O	16%[46.1 µM]	16%[46.1 µM]	16	40*
COc1ccc(CC(=O)OCC(=O)NCc2ccccc2Cl)cc1	15%	1%[46.1 µM]	3	10
COc1cccc(NC(=O)CSc2nc(-c3ccccc3Cl)nc3c2Cc2c(CO)cnc(C)c2O3)c1	-9%[46.1 µM]	.	.	.
Cc1ccc(OCC(=O)c2cc(C)c(C)cc2C)c([N+](=O)[O-])n1	-5%	-1%	2	19
CCOC(=O)c1c(C)n(C)c2ccc(O)c(CN3CCN(C)CC3)c12	13%	-25%	-6	34
COc1ccc(NC(=O)CN2CCC(C)CC2)c([N+](=O)[O-])c1	-5%	6%	22*	33
